From PubChem
The sample as a whole holds a higher share of hits than the screen did.
RBX1-CUL1 inh – inhibitors of human ROC1-CUL1 ubiquitin ligase activity; E3 ubiquitin-protein ligase RBX1 (Homo sapiens) + Cullin-1 (Homo sapiens), P62877+Q13616; in vitro K48 di-Ub FRET, acceptor:donor ratio, 45 min; inhibition, % at 10 µM; actives 0.6% (n = 140,000); AID 1347404, 2020; in the data active = inhibition above about 25%
Target sequence (P62877 whole entry, looked up): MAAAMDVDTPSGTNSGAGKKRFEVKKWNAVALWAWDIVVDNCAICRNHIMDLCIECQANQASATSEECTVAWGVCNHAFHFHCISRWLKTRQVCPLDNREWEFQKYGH
Target sequence (Q13616 whole entry, looked up): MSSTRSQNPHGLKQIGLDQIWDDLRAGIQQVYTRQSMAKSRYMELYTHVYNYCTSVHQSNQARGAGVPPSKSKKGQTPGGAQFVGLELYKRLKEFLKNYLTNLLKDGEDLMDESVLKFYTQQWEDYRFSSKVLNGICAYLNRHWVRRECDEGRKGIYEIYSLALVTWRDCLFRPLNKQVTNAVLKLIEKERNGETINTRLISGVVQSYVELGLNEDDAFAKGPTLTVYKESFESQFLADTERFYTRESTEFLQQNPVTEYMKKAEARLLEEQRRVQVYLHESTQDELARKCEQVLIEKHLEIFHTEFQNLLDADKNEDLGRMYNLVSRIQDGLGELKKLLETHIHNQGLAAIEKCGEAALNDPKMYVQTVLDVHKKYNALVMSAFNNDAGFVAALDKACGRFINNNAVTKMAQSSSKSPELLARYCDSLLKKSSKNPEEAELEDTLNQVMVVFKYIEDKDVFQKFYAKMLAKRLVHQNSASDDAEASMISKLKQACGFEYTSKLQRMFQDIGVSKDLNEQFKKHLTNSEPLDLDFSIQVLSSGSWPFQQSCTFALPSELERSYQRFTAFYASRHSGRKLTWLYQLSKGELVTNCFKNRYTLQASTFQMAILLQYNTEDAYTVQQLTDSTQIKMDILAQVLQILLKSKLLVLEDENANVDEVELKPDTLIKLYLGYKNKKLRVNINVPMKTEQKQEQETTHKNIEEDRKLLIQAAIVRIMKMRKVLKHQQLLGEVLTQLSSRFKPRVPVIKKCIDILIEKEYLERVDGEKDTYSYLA
Each line names hits and unclear results; the compound was inactive in the other large screens.

COc1cccc(C2c3c(n[nH]c3C)OC(=N)C2C#N)c1OCc1ccccc1Cl (stereo unspecified)	none
O=[N+]([O-])c1ccc(C=Nc2ccc(Br)cc2)s1	none
CCc1cccc2c(/C=C3\C(=O)NC(=S)N(Cc4ccco4)C3=O)cn(CC(N)=O)c12	RBX1-CUL1 inh 74
O=C1c2ccccc2-c2nc3nsnc3nc21	RBX1-CUL1 inh 86.9
O=C(CCCN1C(=O)/C(=C\c2cccc(Br)c2)SC1=S)NNC(=O)c1ccccc1O	none
O=C(Sc1ccc(F)cc1)c1sccc1Cl	none
O=C(Nc1ccccc1O)c1csnn1	none
Cc1cccc(C)c1Oc1ncccc1CNC(C)C	none
O=C1S/C(=C\c2cc(Br)cc(Cl)c2O)C(=O)N1Cc1ccc(F)cc1	RBX1-CUL1 inh 40
CC(C)c1cc(C(=O)N2CCN(C)CC2)cs1	none
COc1ccc(Cl)cc1C(=O)Nc1c(F)cccc1F	none
Cc1ccc(CNC(=O)N=C2CN(CC(C)C)C(=O)c3ccccc32)cc1	none
COc1cccc(CC(C2CCN(C(=O)[C@H]3C[C@@H]4C=C[C@H]3C4)CC2)N(C)C(=O)CCSC)c1 (stereo partly specified)	none
O=C1NN(c2cccc(Cl)c2)C(=O)/C1=C/c1ccccc1O	none
CCOc1cc(/C=C2\C(=O)NN(c3ccccc3)C2=O)cc(Br)c1OCCCOc1cccc(C)c1	RBX1-CUL1 inh 34.6
CCCCCCNC(=O)c1ccc([N+](=O)[O-])cc1Cl	none
O=C(Nc1ccc(OCCOc2ccccc2)cc1)c1ccco1	none
CC(Sc1cc(-c2ccccc2)ncn1)C(=O)N1CCCC1 (stereo unspecified)	none
CCN(CC)Cc1nc2ccccc2c(=O)[nH]1	none
Cc1c(C(=O)O)cccc1-c1ccc(CC2=NC(=O)N(c3cccc(Cl)c3)C2=O)o1	none
C=CCN=C(N)SCc1nc2ccccc2c(=O)[nH]1	RBX1-CUL1 inh 36.1
CC(=NNC(=O)CSc1nnc(CNc2ccc(C)cc2)n1-c1ccccc1)c1ccc2ccccc2c1	none
COc1cc(C2NC(=O)c3c(sc4c3CCC(C)C4)N2)ccc1O (stereo unspecified)	none
CCCCOc1ccc(C(=O)C2C(=O)C(=O)N(CCOC)C2c2ccc(CC)cc2)cc1C (stereo unspecified)	RBX1-CUL1 inh 41
COC(=O)c1ccc(/C=C2\SC(=S)N(CO)C2=O)cc1	none
Cc1ccccc1C(=O)N1CCN(c2ccc(NC(=O)COc3cccc4ccccc34)cc2)CC1	none
CC1(C)CC(=O)C2=C(C1)CC1(C)CC(C)(C)CC2(O)C1 (stereo unspecified)	none
CCN(CC)C(=O)c1cc2ncccc2oc1=O	none
Cc1c(N2C(=O)c3ccccc3C2=O)cccc1[N+](=O)[O-]	none
Cc1ccc(C(=O)c2coc3c2C(=O)C(=O)c2ccccc2-3)cc1	none
CCOC(=O)NC1([N+](=Nc2ccccc2)N2CCOCC2)Oc2ccccc2O1	none
CCOc1ccc(S(=O)(=O)N(C)CC(=O)N2CCCC2)cc1C	none
CC(C)Oc1c(-c2ccccc2)c(=O)c1=O	none
O=C1NN(c2ccc(F)c(Cl)c2)C(=O)/C1=C/c1ccc(-c2cccc(Cl)c2)o1	none
CCC1CCc2c(sc(NC(=O)c3c(C)noc3C)c2C(N)=O)C1 (stereo unspecified)	RBX1-CUL1 inh 74
Cc1ccc(-c2[nH]c3ccccc3c2C)cc1	none
COc1ccc(N2CCN(C(=O)COc3ccc(F)cc3Cl)CC2)cc1	none
COc1cc(/C=C2\SC(=Nc3cccc(Br)c3)NC2=O)ccc1OCC(=O)O	RBX1-CUL1 inh 30
COc1ccc(C(C)OC2CC(=O)CC3C(=O)c4cccc(O)c4C(=O)C23)cc1 (stereo unspecified)	none
O=C1C2C(c3ccc(Br)cc3)OC3(C(=O)c4ccccc4C3=O)C2C(=O)N1c1cccc([N+](=O)[O-])c1 (stereo unspecified)	RBX1-CUL1 inh 59
CC(C)(C)c1ccc(COC(=O)Nc2ccc(Cl)c(Cl)c2)cc1	none
O=C1/C(=C/c2cccc(Cl)c2Cl)SC(=S)N1c1cccc(Cl)c1	none
Cc1c(/C=C2/C(=O)NC(=S)N(c3cccc(Cl)c3Cl)C2=O)c2ccccc2n1C	none
NN1C(=O)/C(=C/c2ccc(-c3cccc(Cl)c3)o2)SC1=S	none
Cc1cc(Cl)c2c(N)c(C)cc(C)c2n1	RBX1-CUL1 inh 91
CCOc1cc(CNc2ccc(O)cc2)cc(Br)c1OCc1ccc(Cl)cc1	RBX1-CUL1 inh 76
CCOc1cc(/C=C2\C(=O)NN(c3ccc(C)c(C)c3)C2=O)ccc1O	none
CCOc1cccc(CNc2ccc(O)cc2)c1OCc1ccc(Cl)cc1Cl	RBX1-CUL1 inh 53
CC(=O)Nn1c(=O)c2cc3c(=O)n(NC(C)=O)c(=O)c3c(C(=O)c3ccc(Cl)cc3)c2c1=O	none
O=[N+]([O-])c1ccc2nc(-c3ccc(Br)cc3)cn2c1	none
COc1ccc(S(=O)(=O)N(CC(=O)N2CCN(Cc3ccc4c(c3)OCO4)CC2)C2CCCCC2)cc1OC	none
FC(F)(F)c1ccc(-c2nnc(-c3cnn(-c4ccccc4)c3-c3ccccc3)o2)cc1	none
O=C1CC(c2ccccc2)CC2=Nc3ccccc3NC(c3cccc4ccccc34)C12 (stereo unspecified)	none
Cc1sc2nc(-c3ccc(-c4ccc(Cl)c(C(=O)O)c4)o3)[nH]c(=O)c2c1C	RBX1-CUL1 inh 47.2
Cc1ncc2c(c1CNC(=O)/C=C/c1ccccc1F)CCN(C(=O)CCOc1ccccc1)C2	none
CCOC(=O)C1(CC2CC2)CCN(Cc2ccc(F)cc2)CC1	none
Cc1cc(C)c(S(N)(=O)=O)c(Cl)n1	none
Cc1cccc(N2C(=O)C(=C3SCCC(C)S3)C(=O)N(c3cccc(C)c3)C2=S)c1 (stereo unspecified)	none
CSc1nnc(-c2ccccc2N=CC2C(=O)N(c3ccccc3)N=C2C)c(=O)[nH]1 (stereo unspecified)	none
CC(C)(C)c1ccc(S(=O)(=O)c2cnc(SCC(=O)Nc3ccc(F)c(Cl)c3)[nH]c2=O)cc1	none
CC(=O)Nc1ccc2occc2c1	none
CC(=O)Nc1cccc2c1C(=O)N(c1cccc(C(=O)O)c1)C2=O	none
COc1cc(C2C3=C(CC(C)(C)CC3=O)N(c3ncn[nH]3)C(=N)C2C#N)ccc1OCc1ccccc1 (stereo unspecified)	RBX1-CUL1 inh 32
CC(C)C(=O)Nc1ccc(C(=O)Nc2cc(C(F)(F)F)ccc2Cl)cc1	none
Cc1c(CC(=S)N2CCOCC2)c(=O)n(-c2ccccc2)n1C	none
O=C(O)c1ccc(-c2ccc(/C=C3\SC(=O)N(Cc4ccc(F)cc4)C3=O)o2)cc1Cl	RBX1-CUL1 inh 92
CC(=O)Oc1ccc2occ(C(=O)c3ccccc3)c2c1	none
Cc1noc(C)c1C(=O)Nc1sc2c(c1C(N)=O)CCCCCC2	none
CCOc1c(Br)cc(/C=C2\SC(=S)N(CC(=O)O)C2=O)cc1Br	none
O=C(c1ccccc1)c1ccc(NC(=O)c2ccco2)cc1	none
O=C1S/C(=C\c2ccccc2C(F)(F)F)C(=O)N1c1ccc(Cl)cc1	none
O=C(COc1ccccc1-c1ccnn1-c1ccccc1)N/N=C/c1cc2ccccc2nc1Cl	none
Cc1ccc(COc2ccc(Cl)cc2/C=C2\C(=O)NN(c3ccccc3)C2=O)cc1	none
COCCN1CC(C(=O)N2CCN(c3cnn(C)c(=O)c3)CC2)CC1=O (stereo unspecified)	none
CCS(=O)(=O)N1CCCC(C(=O)Nc2cccc(Cl)c2)C1 (stereo unspecified)	none
CN1CCN(n2c(-c3ccc(Cl)cc3Cl)csc2=Nc2ccccc2)CC1	none
O=C1NC(c2ccc(F)cc2)Nc2ccccc21 (stereo unspecified)	none
C#CCN(CC=C)C(=O)c1cn(Cc2ccccc2C)nn1	none
